Results taken from PubChem BioAssay AID624133 (Broad Institute, 2012).
About 1,300 (81%) of roughly 1,600 compounds were called active. The rule behind the calls is not given here. So high a share suggests a set chosen from earlier hits. The list is a sample of the results. Results with a measured potency or affinity are listed apart.

Assay: control 3'UTR Renilla luciferase suppression, dose response, counter-screen for Shn3 inhibitor project, cell-based, Clone20-Shn3RL, cherry-picked (AID 624133);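 note: 0% = neutral control wells and -100% = positive control wells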
Details: Clone20-Shn3RL cells, Renilla luciferase luminescence, 24 h; at 35 µM (top of the series) unless noted

SMILES	activity change, negative = inhibition
CCn1nnc2cc(C(=O)Nc3cc(Cl)ccc3C)ccc21	-11.1%
CCOC(=O)c1c(C)[nH]c(C(=O)COC(=O)[C@H](C)N2C(=O)C3CCCCC3C2=O)c1C (stereo not given in full)	-5%
O=C(Nc1cccc(-c2ccc(N3CCCCC3)nn2)c1)C(F)(F)F	-50%
Nc1c(Br)cc2c(c1Br)C(O)c1ccccc1-2 (stereo not given)	22.2%
CCCOc1ccc2oc(=O)c3c(c2c1)CCCN3C(=O)CN1CCN(c2ncccn2)CC1	133%
COc1ccc(CN(C(=O)CSc2nnc(-c3ccc(F)cc3)o2)c2ccc(F)cc2)cc1	16.7%
CSc1cccc(NS(=O)(=O)c2ccc3c(c2)CCN3C(C)=O)c1	400%
COc1cc(SC)ccc1C(=O)Nc1nc2ccccc2[nH]1	-90%
Cc1cccc(CSc2cccc3cccnc23)c1	49.1%
O=C(NCc1ccccc1C(F)(F)F)c1cccc2c1C(=O)c1ccc(N3CCC(N4CCCCC4)CC3)cc1S2(=O)=O	-33.6%
CC(C)n1c(/C=C/[C@@H](O)C[C@@H](O)CC(=O)O)c(-c2ccc(F)cc2)c2ccccc21	-100%
O=c1cc(-c2ccc(O)cc2)oc2ccc3ccccc3c12	91.7%
Cn1cc([N+](=O)[O-])c(C(=O)Nc2sc3c(c2C#N)CCC3)n1	-10.8%
O=C(COC(=O)/C=C/c1ccc(OC(F)F)cc1)Nc1ccc2[nH]c(=O)[nH]c2c1	-21.3%
O=C(Nc1nc2cc3c(cc2s1)OCCO3)C1=COCCO1	45.8%
Cc1cccc(-c2noc(CN(C(=O)C(c3ccccc3)c3ccccc3)C(C)C)n2)c1	-29.9%
CC1=NOC(=O)/C1=C\c1ccc(-c2ccccc2Br)o1	35.7%
COc1ccc(NS(=O)(=O)c2ccc3ccccc3c2)c2ncccc12	293%
Cc1nc2scc(C)n2c(=O)c1S(=O)(=O)Nc1ccc(N2CCOCC2)c(Cl)c1	62.5%
Nc1nnc(SCC(=O)Nc2ccc(N3CCOCC3)cc2)s1	45.8%
CCOc1cc(/C=C2\C(=O)ON=C2C)ccc1OCc1ccccc1	-100%
O=C(Nc1ccc(Cl)cc1)Nc1ccc(N2CCCC2)c(S(=O)(=O)Nc2ccccc2Cl)c1	-17.1% [at 16 µM]
COc1ccc(CNC(=O)C(c2ccc(C)cc2)N(Cc2cccs2)C(=O)c2ccc3c(c2)OCCO3)cc1 (stereo not given)	50%
COc1ccc(CCNC(=O)CCC(=O)N2CCOc3ccc(Cl)cc32)cc1OC	-107%

SMILES	activity change, negative = inhibition
CCc1ccc(OCCNc2cc(N3CCNC(C)C3)ccc2[N+](=O)[O-])cc1 (stereo not given)	-83.3%
O=S(=O)(c1ccc(Cl)cc1)n1ccc2cccnc21	6.94%
Cc1ccc(C)c(S(=O)(=O)Nc2ccc(-n3cnnn3)cc2)c1	276%
COc1ccc(C(=O)OCC(=O)Nc2ccc3[nH]c(=O)[nH]c3c2)cc1	62.5%
Cc1ccccc1NC(=O)CSc1nc2ccccc2c(=O)n1C	10%
COc1ccc(N2C(=O)C(CC(=O)Nc3ccccc3)N(Cc3ccc(OC)c(OC)c3)C2=O)cc1 (stereo not given)	84.7%
CCCCC[C@H]1CN(Cc2ccc(OC)cc2)C(=O)[C@@H]1CC(=O)NCc1ccccc1	196%
COCCn1c(C)cc(C2=NNC(=NC3CC3)SC2)c1C	10%
Cc1ccc(S(=O)(=O)Nc2cccc3ncccc23)s1	-66.7%
Cc1nc(SCC(=O)Nc2nc3ccccc3s2)c(C#N)c(C)c1C	-8.33%
COc1ccc(NS(=O)(=O)c2ccc(OC)c(N(C)S(=O)(=O)c3ccc(Cl)cc3)c2)cc1	-58.3%
Cc1ccc(NC(=O)c2cc3ccccc3oc2=O)cc1S(=O)(=O)N(C)C	45.2%
Cc1cccc(C)c1NC(=O)CN(C)C(=O)c1cc(S(=O)(=O)N(C)C)ccc1N1CCCC1	41.7%
Cc1nc2ncnn2c(C)c1Cc1cccc(F)c1	25%
Cn1cc(CN(CCO)Cc2cccs2)c(-c2cccc(Cl)c2)n1	16.7%
COc1ccc(C(=O)Cn2c(C(=O)/C=C/c3ccccc3)nc3ccccc32)cc1	170%
O=C(O)c1cccc(COc2ccccc2Cl)c1	-10%
COc1ccc(OCc2cccc(C(=O)O)c2)cc1	107%
Oc1c(C(c2cccs2)N2CCC3(CC2)OCCO3)sc2ncnn12 (stereo not given)	151%
COC(=O)[C@@]12CCCN1[C@H](c1ccc(-c3ccc(OC)cc3)cc1)[C@@H]1C(=O)N(C)C(=O)[C@@H]12	47.2%
CCN1C(=O)[C@H]2[C@@H](c3ccc(-c4ccc(OC)cc4)cc3)N3CCC[C@@]3(C(=O)OC)[C@H]2C1=O	-39.3%
CCCCN1CC(COCc2ccccc2)Oc2cccc(Oc3cc(C)c(C)c(C)c3)c2S1(=O)=O (stereo not given)	300%
CCCCN1CC(COCc2ccccc2)Oc2cccc(Oc3ccc(C)cc3)c2S1(=O)=O (stereo not given)	130%
COC(=O)c1ccccc1NC(=S)N(Cc1ccc2c(c1)OCO2)Cc1cc2cc(OC)ccc2[nH]c1=O	200%

SMILES	activity change, negative = inhibition
O=C1S/C(=C\c2ccc(N3CCOCC3)o2)C(=O)N1Cc1c(F)cccc1Cl	400%
Cc1cc(C)n(-c2cc(-n3nc(C)cc3C)ncn2)n1	2.38%
C[C@@H]1CN([C@H](C)CO)C(=O)c2cc(Br)cnc2O[C@H]1CN(C)C(=O)Cc1ccncc1	83.3%
CN1OC[C@@H]2CN[C@H](c3ccc(-c4cc5ccccc5o4)cc3)C[C@@H]21	-25%
CN(CC(=O)Nc1cc(S(=O)(=O)N2CCCC2)ccc1Cl)Cc1ccc2c(c1)OCO2	87.5%
CC(C)(C)OC(=O)NCc1ccc(CNC(=O)c2nc[nH]c2C(=O)NCc2ccc(CNC(=O)OC(C)(C)C)cc2)cc1	208%
Cc1ccc(-n2cc(CNCCCn3ccnc3C)c(-c3ccc(F)cc3)n2)cc1	-91.7%
COC(=O)c1cn(NC(=O)c2cc([N+](=O)[O-])ccc2F)c(=O)c2ccccc12	354%
CC(C)c1ccc(Oc2cccc3c2S(=O)(=O)N(C2CCCC2)CC(COCc2ccccc2)O3)cc1 (stereo not given)	273%
Cn1cccc1Cc1nnc(SCC(=O)NCCc2ccccc2)n1-c1ccc(F)cc1	275%
CCN(CC)S(=O)(=O)c1ccc(N(C)Cc2cccc(OC)c2OC)nc1	-40%
CCOC(=O)c1ccc(NC(=O)c2nc[nH]c2C(=O)NCCNC(=O)c2[nH]cnc2C(=O)Nc2ccc(C(=O)OCC)cc2)cc1	47.9%
COc1ccccc1N1CCN(c2ncc(C(=O)N3CCN(c4cccc(Cl)c4)CC3)c3ccccc23)CC1	66.7%
Cc1cccc2c(C(=O)N3CCN(c4ccccn4)CC3)cc(-c3cccc(Br)c3)nc12	-100%
CCOc1cc(C)c(S(=O)(=O)Nc2ccc3cn[nH]c3c2)cc1C	0%
Cc1ccc(NC(=O)C2CCCN(S(=O)(=O)c3c(C)noc3C)C2)cc1 (stereo not given)	-19.4%
COc1ccc(C(=O)NCCN(C)C)c2nc3ccccc3cc12	66.5%
COc1ccccc1/C=C1\CCCC2=C1Nc1nnnn1C2c1ccccc1OC (stereo not given)	-110%
CCn1c(C)cc(C(=O)COC(=O)c2ccccc2[N+](=O)[O-])c1C	-13.6%
COc1ccc(-c2nsc3c(N4CCCCC4C)ncnc23)cc1 (stereo not given)	-16.7%
O=C(CN1C(=O)C2CCCCC2C1=O)NC1CCCc2ccccc21 (stereo not given)	-10%
C[C@@H]1CN([C@@H](C)CO)C(=O)c2cc(NC(=O)Nc3ccc(F)cc3)ccc2O[C@@H]1CN(C)Cc1ccc(Oc2ccccc2)cc1	-20.8%
C[C@@H]1CCCCO[C@H](CN(C)Cc2ccccc2)[C@@H](C)CN([C@H](C)CO)C(=O)c2cc(NC(=O)c3ccccc3)ccc2O1	33.3%
CN(Cc1ccccc1)C(=O)c1cccc(NC(=O)Cc2ccc([N+](=O)[O-])cc2)c1	230%

SMILES	activity change, negative = inhibition
COc1ccc2c(CC(=O)OCC(=O)N(C)c3c(N)n(Cc4ccccc4)c(=O)[nH]c3=O)coc2c1	-12.5%
CC(Oc1ccc(F)cc1)C(=O)N(CCC1=CCCCC1)c1c(N)n(Cc2ccccc2)c(=O)[nH]c1=O (stereo not given)	-25%
COc1ccc(CN2CCC(C(=O)Nc3ccc(Oc4cccnc4)cc3)CC2)c(C)c1C	-75%
CC(C)(C)C(=O)Nc1cc(S(=O)(=O)N2CCCCC2)ccc1N1CCCCC1	50%
COc1cccc(-c2nc(NC3CCCC3)c3ccccc3n2)c1O	-22.7%
COc1ccc(-n2ncc3c(N4CCCCC4)ncnc32)cc1	-75%
CCn1cc(CNCc2cn(-c3ccccc3C)nc2-c2ccc(OC)c(F)c2)cn1	150%
Cc1ccc(C(=O)Nc2cnc3ccccc3c2)cc1	90%
CC(=O)c1cccc(NS(=O)(=O)c2ccc(-c3cnc(C4CC4)o3)cc2)c1	8.33%
Cc1cccc(NS(=O)(=O)c2ccc(C3CCCCC3)cc2)c1	0%
CCOC(=O)c1[nH]c(C)c(/C(O)=C2\C(=O)C(=O)N(CCCN3CCOCC3)C2c2cccs2)c1C (stereo not given)	70%
O=C(CSc1nnc(Nc2ccccc2)s1)NC1CCS(=O)(=O)C1 (stereo not given)	20.8%
CCOC(=O)c1cn(CC(=O)Nc2cccc(Cl)c2C)nn1	16.7%
CCOC(=O)Cn1c(S(=O)(=O)Cc2ccccc2Cl)nc(-c2ccccc2)c1-c1ccccc1	110%
CC1(C)CC(=O)c2c(nc(SCC(=O)Nc3nsc(-c4ccccc4)n3)c(C#N)c2-c2ccccc2)C1	16.7%
Cc1cccc(C(=O)Nc2ccc(C(=O)/C=C/c3ccncc3)cc2)c1	-100%
CCCCN1CC(COCc2ccccc2)Oc2cccc(Oc3ccc(C(C)C)cc3)c2S1(=O)=O (stereo not given)	37.5%
OCCNc1nc(Nc2ccc(Cl)cc2)nc(N2CCCC2)n1	-11.7%
OCCCNc1nccc(-c2cc(Nc3cccc(Cl)c3)ncn2)n1	-50%
Cc1cc(O)c(C(C)C)cc1C1(c2cc(C(C)C)c(O)cc2C)OC(=O)c2ccccc21	0%
Cc1ccccc1C(=O)N1CCN(c2ccc(NC(=O)c3ccc4c(c3)OCCO4)cc2)CC1	-103%
O=C(NCCc1ccccc1)c1ccc2c(c1)OCCCO2	22.2%
Cc1onc(-c2c(Cl)cccc2Cl)c1C(=O)N[C@@H]1C(=O)N2[C@@H]1SC(C)(C)[C@@H]2C(=O)O	25%
